Data reported in PubChem BioAssay (NCI).
About 83,000 compounds went through this panel and 20% of them were active in at least one assay; those are over-represented in the sample as a whole.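 Values shown are percent growth following 48 h exposure of cells in 96-well plates to a single concentration of compound; below 10 was considered active.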 The source made the active and inactive calls.

Legend:
Test in all cases: NCI-60 one-dose screen, 48 h (100 = growth as untreated, 0 = no growth, -100 = all killed)
Settings in all cases: 10 µM
NCI-H23 lung = test system: NCI-H23 lung
NCI-H226 lung = test system: NCI-H226 lung
NCI-H460 lung = test system: NCI-H460 lung
HOP-92 NSCLC = test system: HOP-92 NSCLC
A549/ATCC NSCLC = test system: A549/ATCC NSCLC
786-0 renal = test system: 786-0 renal
COLO 205 colon = test system: COLO 205 colon
NCI-H522 lung = test system: NCI-H522 lung
NCI-H322M lung = test system: NCI-H322M lung
HOP-62 NSCLC = test system: HOP-62 NSCLC

Measured: growth

Clc1ccc2c(c1)C(N1CCNCC1)=Nc1ccccc1O2
active: HOP-92 NSCLC 7.39% | COLO 205 colon -65.9%
inactive: NCI-H23 lung 64.4% | NCI-H226 lung 83.3% | NCI-H460 lung 68.1% | A549/ATCC NSCLC 65% | 786-0 renal 56.1%

CCCCCOC(=O)Nc1nc(=O)n(C2O[C@H](C)[C@@H](O)[C@H]2O)cc1F (stereo partly specified)
inactive: NCI-H23 lung 95.3% | NCI-H226 lung 97.7% | NCI-H460 lung 102% | HOP-92 NSCLC 92.4% | A549/ATCC NSCLC 98% | 786-0 renal 106% | COLO 205 colon 106%

COc1ccc([C@H]2[C@H](C(=O)Nc3cccnc3)c3ccccc3C(=O)N2c2ccccc2)cc1
inactive: NCI-H23 lung 90.5% | NCI-H226 lung 95.9% | NCI-H460 lung 91.4% | NCI-H522 lung 82.4% | A549/ATCC NSCLC 87.8% | 786-0 renal 91.2% | COLO 205 colon 63.2%

c1cncc(-c2csc(-c3c[nH]c4ccccc34)n2)c1
inactive: NCI-H23 lung 84.4% | NCI-H226 lung 84.1% | NCI-H460 lung 97% | NCI-H522 lung 73.5% | A549/ATCC NSCLC 78.8% | 786-0 renal 103% | COLO 205 colon 94.9%

CCc1c2c(nc3ccc(OC(=O)N4CCC(N5CCCCC5)CC4)cc13)-c1cc3c(c(=O)n1C2)COC(=O)[C@]3(O)CC
active: NCI-H23 lung 5.19% | NCI-H226 lung 7.44% | NCI-H460 lung 5.87% | 786-0 renal -47.7%
inactive: HOP-92 NSCLC 72.3% | A549/ATCC NSCLC 39.6% | COLO 205 colon 58.1%

Nc1cc(-c2ccncc2)c[nH]c1=O
inactive: NCI-H23 lung 102% | NCI-H226 lung 103% | NCI-H460 lung 110% | HOP-92 NSCLC 90.9% | A549/ATCC NSCLC 106% | 786-0 renal 103% | COLO 205 colon 113%

COc1ccc(-c2nn(-c3cccc(Cl)c3)cc2-c2cc(-c3ccccc3)[nH]c(=O)c2C#N)cc1
active: HOP-92 NSCLC -28% | 786-0 renal 6.65%
inactive: NCI-H23 lung 26.6% | NCI-H226 lung 24% | NCI-H522 lung 44% | A549/ATCC NSCLC 39.7% | COLO 205 colon 60.7%

COc1ccccc1-n1c(-c2csc(NC(C)=O)n2)n[nH]c1=S
inactive: NCI-H23 lung 93.1% | NCI-H226 lung 96.7% | HOP-92 NSCLC 96% | NCI-H522 lung 82.5% | A549/ATCC NSCLC 100% | 786-0 renal 97.2% | COLO 205 colon 115%

O=C(CCCNC(=O)c1nc(-c2ccccc2)n(-c2ccccc2)n1)NO
inactive: NCI-H23 lung 101% | NCI-H226 lung 85.6% | NCI-H522 lung 75.4% | A549/ATCC NSCLC 71.7% | 786-0 renal 92.3% | COLO 205 colon 109%

COc1cc2c3c(n(C4CCN(C)CC4)c(=O)c2cc1OC)-c1cc2c(cc1C3=O)OCO2
inactive: NCI-H23 lung 52.4% | NCI-H226 lung 60.8% | A549/ATCC NSCLC 55% | 786-0 renal 55.4% | COLO 205 colon 59.5%
active: NCI-H522 lung 8.85%

CCCCCCCCCCCCCCCCCC[n+]1ccc2c(C)c3c(c(C)c2c1)c1cc(O)ccc1n3CC
active: NCI-H23 lung 4.06% | NCI-H460 lung 6.93% | 786-0 renal 5.53% | COLO 205 colon -46.6%
inactive: NCI-H226 lung 58% | NCI-H522 lung 29.2% | A549/ATCC NSCLC 13.9%

COc1cc(CNC(=O)C2CSC3(C)c4ccccc4C(=O)N23)cc(OC)c1OC (stereo unspecified)
inactive: NCI-H23 lung 96.9% | NCI-H322M lung 99.7% | HOP-62 NSCLC 90.1% | NCI-H460 lung 106% | HOP-92 NSCLC 88.4% | NCI-H522 lung 68.8% | A549/ATCC NSCLC 83.1% | 786-0 renal 102% | COLO 205 colon 105%

C=C/C(C)=C/C[C@]1(C)[C@H](C)[C@@H](OC(=O)CCC)[C@H](O)[C@@]23C(=C[C@H](OC)C[C@@H]12)[C@@H](OC(=O)CCC)O[C@H]3OC(C)=O
active: NCI-H23 lung -15.9% | NCI-H226 lung -52.9% | NCI-H460 lung 2.97% | NCI-H522 lung -80.9% | 786-0 renal -79.9% | COLO 205 colon -53.3%
inactive: A549/ATCC NSCLC 12.5%

O=C(Nc1cc([N+](=O)[O-])c2[nH]c(=O)c3ccccc3c2c1)C(F)(F)F
inactive: NCI-H23 lung 81.8% | NCI-H226 lung 93.4% | HOP-92 NSCLC 112% | NCI-H522 lung 77.2% | A549/ATCC NSCLC 62% | 786-0 renal 88.8% | COLO 205 colon 88.5%

CCNc1nc(C(F)(F)F)nc2c1sc(=S)n2-c1ccccc1
inactive: NCI-H23 lung 93.4% | NCI-H226 lung 88.5% | NCI-H460 lung 100% | NCI-H522 lung 70.4% | A549/ATCC NSCLC 74.4% | 786-0 renal 101% | COLO 205 colon 106%

O=C1NC(=O)c2c(CCCSc3nc4ccccc4c(=O)n3CCc3ccccc3)cccc21
inactive: NCI-H23 lung 76.7% | NCI-H226 lung 82.9% | HOP-92 NSCLC 94.5% | NCI-H522 lung 89.3% | A549/ATCC NSCLC 89.4% | 786-0 renal 78.6% | COLO 205 colon 118%

Clc1nc2ccccc2cc1Cn1nnc(Cc2ccccc2)n1
inactive: NCI-H23 lung 45.6% | NCI-H226 lung 58.2% | NCI-H460 lung 74.3% | NCI-H522 lung 42.1% | A549/ATCC NSCLC 53.9% | 786-0 renal 72.9% | COLO 205 colon 82.7%

CN1CCc2c(sc3nc4n(-c5ccc(Cl)cc5)c(=O)[nH]n4c(=O)c23)C1
inactive: NCI-H23 lung 97.4% | NCI-H226 lung 94.7% | NCI-H522 lung 77.9% | A549/ATCC NSCLC 74.7% | 786-0 renal 84.8% | COLO 205 colon 108%

CN1CCc2c(sc3nc4n(-c5ccc(Cl)cc5)cnn4c(=O)c23)C1
inactive: NCI-H23 lung 91.8% | NCI-H226 lung 92.2% | NCI-H460 lung 124% | NCI-H522 lung 94.1% | A549/ATCC NSCLC 88.2% | 786-0 renal 96.4% | COLO 205 colon 97.7%

Cc1ccccc1N1C(=O)c2cc(S(N)(=O)=O)c(Cl)cc2NC1C (stereo unspecified)
inactive: NCI-H23 lung 101% | NCI-H226 lung 112% | NCI-H460 lung 111% | A549/ATCC NSCLC 100% | 786-0 renal 99.6% | COLO 205 colon 118%

O=C(Nc1ccccc1)Nc1ncnc2c1ncn2-c1ccccc1
active: NCI-H460 lung 7.9%
inactive: NCI-H23 lung 90.9% | NCI-H226 lung 59.1% | NCI-H522 lung 74.4% | A549/ATCC NSCLC 44.5% | 786-0 renal 12.1% | COLO 205 colon 86.1%

O=c1[nH]c(=O)n(C2C[C@H](O)[C@@H](CO)O2)cc1C(F)(F)F (stereo partly specified)
inactive: NCI-H23 lung 98.1% | NCI-H226 lung 107% | NCI-H460 lung 113% | A549/ATCC NSCLC 102% | 786-0 renal 101% | COLO 205 colon 113%

Cc1c2cnccc2c(C)c2c1c1cc(O)ccc1n2C(C)C
active: NCI-H23 lung 0.21% | NCI-H460 lung -10% | NCI-H522 lung -9.59% | A549/ATCC NSCLC 7.74% | 786-0 renal 5.57%
inactive: NCI-H226 lung 79.3% | COLO 205 colon 17.9%

COCCn1cc(-c2nc(-c3cccnc3)cs2)c2cc(F)ccc21
inactive: NCI-H23 lung 94% | NCI-H226 lung 91.5% | NCI-H460 lung 92.7% | NCI-H522 lung 70.6% | A549/ATCC NSCLC 90.1% | 786-0 renal 90.8% | COLO 205 colon 104%

CN1C(C(=O)Nc2ccccn2)=C(O)c2sc(Cl)cc2S1(=O)=O
inactive: NCI-H23 lung 99.6% | NCI-H226 lung 106% | NCI-H460 lung 99.9% | A549/ATCC NSCLC 99.9% | 786-0 renal 104% | COLO 205 colon 105%

COc1cc2c3c(n([C@@H]4CCOC4)c(=O)c2cc1OC)-c1cc2c(cc1C3=O)OCO2
active: NCI-H460 lung 4.11% | 786-0 renal 7.24%
inactive: NCI-H23 lung 22.8% | NCI-H226 lung 24.2% | NCI-H522 lung 17.5% | A549/ATCC NSCLC 30.4% | COLO 205 colon 38.8%

Nc1nc(-c2cccnc2)nc2c1sc(=S)n2-c1ccccc1
inactive: NCI-H23 lung 103% | NCI-H226 lung 95.8% | NCI-H460 lung 97.2% | NCI-H522 lung 83.4% | A549/ATCC NSCLC 76.2% | 786-0 renal 98.7% | COLO 205 colon 108%

Fc1ccc2[nH]cc(-c3nc(-c4ccsc4)cs3)c2c1
inactive: NCI-H23 lung 83.6% | NCI-H226 lung 78.5% | NCI-H460 lung 121% | NCI-H522 lung 79.2% | A549/ATCC NSCLC 80% | 786-0 renal 109% | COLO 205 colon 101%

COc1ccc2nc(Cl)c(Cn3nnc(Cc4ccccc4)n3)cc2c1
inactive: NCI-H23 lung 32.5% | NCI-H226 lung 39% | NCI-H460 lung 40% | NCI-H522 lung 38% | A549/ATCC NSCLC 31.5% | 786-0 renal 47.5% | COLO 205 colon 24.9%

Nc1ccc(-c2cccs2)cc1NC(=O)c1ccc(CCCC(=O)Nc2ccc(C3CC3N)cc2)cc1 (stereo unspecified)
inactive: NCI-H23 lung 86.3% | NCI-H226 lung 108% | NCI-H460 lung 38% | NCI-H522 lung 53.6% | A549/ATCC NSCLC 72.1% | COLO 205 colon 73.9%
active: 786-0 renal -48%

CCOC(=O)c1sc2ncnc(Nc3ccc(NC(=O)Nc4ccc(Cl)cc4)cc3)c2c1C
inactive: NCI-H23 lung 52.2% | NCI-H226 lung 87.3% | NCI-H460 lung 41.1% | NCI-H522 lung 54.1% | A549/ATCC NSCLC 54.5% | 786-0 renal 52.3% | COLO 205 colon 53%

O=C1c2ccccc2-c2c1c1cccnc1c(=O)n2C[C@H](O)CO
inactive: NCI-H23 lung 56.6% | NCI-H226 lung 78.8% | NCI-H460 lung 14.6% | NCI-H522 lung 44.4% | A549/ATCC NSCLC 31.9% | 786-0 renal 55.2% | COLO 205 colon 53.9%

CCCN1CN2C(=O)N3CN(CCC)CN4C(=S)N(C1)C2C34 (stereo unspecified)
inactive: NCI-H23 lung 100% | NCI-H322M lung 87.6% | HOP-62 NSCLC 84.7% | NCI-H460 lung 112% | HOP-92 NSCLC 101% | NCI-H522 lung 91.7% | A549/ATCC NSCLC 102% | 786-0 renal 93.2% | COLO 205 colon 114%

COc1ccc(-c2cc(-c3cc(OC)ccc3OC)nc(N)c2C#N)cc1
inactive: NCI-H23 lung 68.8% | NCI-H226 lung 63.7% | NCI-H522 lung 23.6% | A549/ATCC NSCLC 62.6% | 786-0 renal 66.2%

N#Cc1c(-c2ccc(Cl)cc2)cc(-c2cc(O)ccc2O)nc1N
active: NCI-H460 lung 5.46% | NCI-H522 lung -8.49% | 786-0 renal -4.38%
inactive: NCI-H23 lung 11.2% | NCI-H226 lung 94.8% | A549/ATCC NSCLC 40% | COLO 205 colon 97.5%
